Results on 14 compounds are retold here after PubChem BioAssay (NCATS).

Structures are written as SMILES. Results filed as inconclusive are left out. Active and inactive are the calls of the source. Unless noted, calls follow the shape of the dose curve; as a rule, active = well fitted curve in the direction sought with a large enough effect; inconclusive = small, poorly fitted or top-dose-only effect, or another doubt; inactive = no such curve, though single readings can be large; an effect the other way counts as inactive or inconclusive.

The nature of assay [1]: Cell Viability - LYMP2-001 (AID 921). Also: series mostly up to about 92 µM; nearly all actives have a fitted effect of over 70% in size. In a few lines: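 Cellular ATP loss read by luciferase luminescence after 24 h compound exposure at 37 C in complete medium. LYMP2-001 lymphoblastoid cells, 2500/well; qHTS concentration-response data fitted with Hill equation for AC50.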
Assay [2] can be described thus: MultiTox-Fluor Cytotoxicity Assay - LYMP1-001 - Dead Cells (AID 946). In a few lines: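 LYMP1-001 lymphoblastoid cells (2500/well) treated 16 h at 37 C. Dead-cell protease cleavage of bis-AAF-R110 read at Ex/Em 485/520. Normalized to DMSO and 15 uM tetraoctylammonium bromide; AC50 from Hill fits.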
Assay [3] is described as follows: MultiTox-Fluor Cytotoxicity Assay - LYMP1-001 - Live Cells (AID 947).
Assay [4] can be described thus: Cell Viability - LYMP1-002 - Assay at 16 hr (AID 948). In a few lines: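 ATP luminescence (CellTiter-Glo) was measured after 16 hr compound exposure at 37 C of 2500 lymphoblastoid LYMP1-002 cells per well. Concentration-response curves were fitted with the Hill equation to give AC50.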
A short description of assay [5]: MultiTox-Fluor Cytotoxicity Assay - LYMP1-002 - Live Cells (AID 955). In a few lines: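 Read-out is live-cell protease activity (cell-permeant GF-AFC substrate, fluorescence Ex/Em=405/510), where a decrease indicates acute toxicity. Human lymphoblastoid cells were treated 16 hours at 37 C in a concentration series, and AC50 values came from standard Hill modelling.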

The nature of assay [6]: MultiTox-Fluor Cytotoxicity Assay - LYMP1-002 - Dead Cells (AID 960). Also: nearly all actives have a fitted effect of over 60% in size. In a few lines: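 LYMP1-002 cells 2500/well; 5 hr 37 C pre-incubation; compound 16 hr 37 C; MultiTox-Fluor reagent 60 min RT; dead-cell fluor Ex/Em 485/520. Norm. to DMSO (0%) vs 15 uM tetraoctylammonium bromide (100%); Hill AC50.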
Assay [7] in a line: MultiTox-Fluor Cytotoxicity Assay - LYMP1-003 - Dead Cells (AID 961). Also: nearly all actives have a fitted effect of over 70% in size. In a few lines: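 LYMP1-003 human lymphoblastoid cells (2500/well) exposed to compound 16 h at 37 C in complete medium; dead-cell protease read with bis-AAF-R110 fluorescence (Ex/Em 485/520) after 60 min at room temperature. Normalized to DMSO and 15 uM tetraoctylammonium bromide; AC50 from Hill fit.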
Assay [8] is described as follows: MultiTox-Fluor Cytotoxicity Assay - LYMP1-003 - Live Cells (AID 962).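 Also: cytotoxic hits lower the live-cell protease signal.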 In a few lines: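 qHTS, 1536-well; 2500 cells/well LYMP1-003; 5 hr 37 C settle; cpd 16 hr 37 C; MultiTox-Fluor reagent 60 min RT; live-cell protease fluor. 405/510; Hill-fit AC50; tetraoctylammonium bromide pos. ctrl.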
Assay [9] can be described thus: Cell Viability - LYMP1-003 - Assay at 24 hr (AID 963). In a few lines: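 Cells seeded at 2500/well, 5 hr at 37 C; compounds added; 24 hr at 37 C; CellTiter-Glo added, 30 min room temperature; luminescence read. Decrease in ATP taken as cytotoxicity, AC50 from Hill modelling.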
The nature of assay [10]: Cell Viability - LYMP1-003 - Assay at 40 hr (AID 964). Also: series mostly up to about 92 µM; nearly all actives have a fitted effect of over 60% in size. In a few lines: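 Cells were seeded at 2500 per well and incubated 5 hr at 37 C. Compounds were added across a concentration series and left 40 hr at 37 C. CellTiter-Glo was added for 30 min at room temperature before luminescence reading.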
The nature of assay [11]: qHTS Assay for Identification of Small Molecule Agonists for Thrombopoietin (TPO) Signaling Pathway (AID 917). In a few lines:
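Reporter: GpIIb promoter–luciferase in murine Ba/F3 expressing human TPO receptor. Pre-starved of IL-3 overnight; compounds with 26 pM TPO, 24 hrs, 37 C/5% CO2; luminescence read.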

The target in assay [12] is Muscarinic acetylcholine receptor M1 (Rattus norvegicus) (UniProt P08482). In words: qHTS Assay for Antagonists of Acetylcholine Muscarinic M1 Receptor: Measurement of IP-One Response (AID 944). Also: nearly all actives have a fitted effect of over 75% in size. In a few lines:
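M1-CHO (rat), 2000 cells/well, overnight recovery; cpd 10 min; carbachol EC80 (200 nM), 30 min, HEPES buffer + 50 mM LiCl pH 7.4; IP-One HTRF, Ex 337, Em 620/665 nm.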

The target of assay [13] is Pyruvate kinase (Leishmania mexicana) (UniProt Q27686). As to the kind of experiment: qHTS Validation Assay for Inhibitors of Leishmania Mexicana Pyruvate Kinase (AID 945). In a few lines: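 The enzyme is a highly purified E451W mutant of LmPYK used at 0.2 nM. It converts 0.5 mM PEP and 0.1 mM ADP over 1 h at room temperature; product ATP is quantified by luciferase luminescence relative to DMSO controls.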
Pyruvate kinase (Leishmania mexicana), sequence (Q27686 2-499 E452W): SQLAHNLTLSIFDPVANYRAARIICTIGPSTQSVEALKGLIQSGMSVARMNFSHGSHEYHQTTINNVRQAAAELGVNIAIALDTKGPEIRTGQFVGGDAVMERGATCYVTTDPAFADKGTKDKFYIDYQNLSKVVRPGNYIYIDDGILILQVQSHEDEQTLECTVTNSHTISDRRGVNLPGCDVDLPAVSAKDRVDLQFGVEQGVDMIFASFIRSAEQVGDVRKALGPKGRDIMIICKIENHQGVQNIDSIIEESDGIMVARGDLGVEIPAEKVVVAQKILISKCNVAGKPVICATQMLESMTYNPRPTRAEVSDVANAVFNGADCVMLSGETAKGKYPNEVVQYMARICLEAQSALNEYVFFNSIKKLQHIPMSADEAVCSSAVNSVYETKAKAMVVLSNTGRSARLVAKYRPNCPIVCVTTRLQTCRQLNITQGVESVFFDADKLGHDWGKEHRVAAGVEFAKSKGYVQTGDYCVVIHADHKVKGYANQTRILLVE
In general terms: Quantitative high-throughput screening tests each substance at several concentrations.

Assay [14] concerns the target Pyruvate kinase PKM (Homo sapiens) (UniProt P14618). As to the kind of experiment: qHTS Assay for Activators of Human Muscle Pyruvate Kinase (AID 954; active = well fitted curve in the direction sought with a large enough effect, not every such curve was filed as active). In a few lines: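 Purified human PKM2 (0.1 nM) with 0.5 mM PEP (Km) and 0.1 mM ADP in 50 mM imidazole pH 7.2, KCl, MgCl2, 1 h at room temperature; ATP formed read by coupled luciferase luminescence. Normalized to no-enzyme/110 uM thiadiazolimine inhibition; 0.3 nM enzyme column for activation.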

Assay [15] is described as follows: qHTS Assay for Identification of Small Molecule Antagonists for Thrombopoietin (TPO) Signaling Pathway (AID 918). Also: potency is read from the fitted curve at half-maximal effect; nearly all actives have a fitted effect of over 60% in size. The conditions noted are these: TPO-dependent cell signaling reporter, antagonist mode. In a few lines: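 Ba/F3 (murine, hTPO-R, GPIIb-luc reporter); overnight IL-3 withdrawal; cpd + TPO 26 pM final (EC50); 24 h 37 C/5% CO2; Steadylite luminescence after 10 min RT.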

Assay [16] in a line: Confirmation and Secondary Assay for Modulators of Hemoglobin Beta Chain Splicing at IVS2 705 locus (AID 930).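 Also: HeLa cells stably expressing the EGFP-705 splicing reporter; GFP fluorescence per well restored by corrected splicing of the IVS2-705 intron in EGFP; series mostly up to about 46 µM.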 In a few lines: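 Splice-correction reporter: EGFP cDNA split by beta-globin intron 2 bearing the 705 mutation, stably in HeLa. Compound incubation 2 days, 37C; fluorescent objects 5-250 µm summed per well.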
Assay [17] has as its target Muscarinic acetylcholine receptor M1 (Rattus norvegicus) (UniProt P08482). As to the kind of experiment: qHTS Assay for Antagonists of Acetylcholine Muscarinic M1 Receptor: Kinetic Measurement of Intracellular Calcium Response (AID 943).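 Also: Fluo-4 calcium signal as peak divided by basal fluorescence over 4 min; series mostly up to about 35 µM; nearly all actives have a fitted effect of over 75% in size.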 In a few lines: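 Rat M1-CHO cells, 2000/well, overnight → Fluo-4 no-wash dye with probenecid, 1 h 37C → compound 10 min, room temp → basal read 6 s → carbachol EC80 (100 nM) → 4 min kinetic read; peak/basal.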

Muscarinic acetylcholine receptor M1 (Rattus norvegicus), sequence (P08482 whole entry, looked up): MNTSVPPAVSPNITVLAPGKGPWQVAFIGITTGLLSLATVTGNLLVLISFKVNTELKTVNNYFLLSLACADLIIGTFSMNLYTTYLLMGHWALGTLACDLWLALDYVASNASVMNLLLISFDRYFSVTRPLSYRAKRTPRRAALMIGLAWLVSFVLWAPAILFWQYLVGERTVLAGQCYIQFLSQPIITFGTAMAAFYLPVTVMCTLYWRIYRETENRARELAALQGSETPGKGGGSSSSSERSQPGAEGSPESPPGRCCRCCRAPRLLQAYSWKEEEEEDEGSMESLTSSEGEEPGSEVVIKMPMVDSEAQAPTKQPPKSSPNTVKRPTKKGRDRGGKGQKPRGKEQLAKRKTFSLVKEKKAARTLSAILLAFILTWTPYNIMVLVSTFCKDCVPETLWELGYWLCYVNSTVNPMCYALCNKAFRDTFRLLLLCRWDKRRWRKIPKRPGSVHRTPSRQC
Pyruvate kinase PKM (Homo sapiens), sequence (P14618 whole entry, looked up): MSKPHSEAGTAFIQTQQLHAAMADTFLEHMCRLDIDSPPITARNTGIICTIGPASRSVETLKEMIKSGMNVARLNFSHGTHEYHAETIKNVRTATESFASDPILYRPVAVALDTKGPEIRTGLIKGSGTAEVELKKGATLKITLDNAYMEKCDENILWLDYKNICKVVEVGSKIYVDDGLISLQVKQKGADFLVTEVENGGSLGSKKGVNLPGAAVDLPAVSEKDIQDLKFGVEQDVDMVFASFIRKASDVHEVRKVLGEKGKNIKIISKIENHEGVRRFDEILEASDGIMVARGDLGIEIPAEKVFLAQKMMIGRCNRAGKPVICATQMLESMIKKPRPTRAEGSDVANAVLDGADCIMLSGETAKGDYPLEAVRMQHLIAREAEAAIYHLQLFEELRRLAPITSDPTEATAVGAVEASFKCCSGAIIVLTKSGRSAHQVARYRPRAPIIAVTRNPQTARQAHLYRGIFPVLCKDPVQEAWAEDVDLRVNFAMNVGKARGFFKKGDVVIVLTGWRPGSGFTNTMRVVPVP

In the case of `O=c1cc(-c2ccccc2)oc2ccccc12`, the Potency result in assay [1], in assay [2], in [3], in assay [4], in [5] and in [6] was “inactive” throughout. Also, the Potency entry in assay [7], in [8], in [9] and in assay [10] was “inactive” throughout.

For `CN(C)c1nc(N)c(C(=O)N=C(N)N)nc1Cl`, the Potency result in assay [11], in assay [12] and in assay [13] was “inactive” throughout. In assay [14], the compound was called inactive.

For the compound `CCCCCCCCCCCCCCCCCC(=O)O`, the Potency entry in [1], in [2], in assay [3], in assay [4], in [5] and in assay [6] was “inactive” in each case. Also, the Potency result in [7], in assay [8], in assay [9] and in assay [10] was “inactive” throughout.

For the compound `COC1=C(OC)C(=O)c2ccccc2C1=O`, the Potency in assay [15] was 3.98 µM (active). Moreover, the Potency result in [13] is “inactive”. Also, in assay [14], the outcome was inactive.

Consider `C=C[C@H]1CN2CC[C@@H]1C[C@@H]2[C@@H](O)c1ccnc2ccc(OC)cc12`, for which the Potency entry in assay [11], in assay [12] and in [13] was “inactive” in each case. In assay [14], the outcome was inactive.

`O=C1CN(/N=C/c2ccc([N+](=O)[O-])o2)C(=O)N1`: the Potency entry in [1], in [2], in assay [4], in [5], in assay [6] and in assay [7] was “inactive” each time. Further, the outcome in [16] was inactive.

With `NC[C@@H]1O[C@H](C23CC4CC(CC(C4)C2)C3)Cc2c1ccc(O)c2O`, in [15], the Potency was 10 µM (active). In addition, the Potency result in assay [17], in [12] and in [13] was “inactive” in each case. In [14], the result was inactive.

In the case of `CCCn1c(=O)c2[nH]c(-c3ccc(OCC(=O)NCCN)cc3)nc2n(CCC)c1=O`, the Potency result in [11] and in [13] was “inactive” in each case. Also, the outcome in assay [14] was inactive.

With `CC(C)Cc1ccc([C@H](C)C(=O)O)cc1`, the Potency result in assay [11] and in [13] was “inactive” in each case. The outcome in [14] was inactive.

Regarding `S=c1[nH]c2ccccc2s1`, the Potency result in assay [1], in [2], in assay [3], in assay [4], in assay [5] and in assay [6] was “inactive” throughout. In addition, the Potency entry in assay [7], in assay [8], in [9] and in [10] was “inactive” throughout. The compound was called inactive in assay [16].

On to `CC(C)NCC(O)COc1cccc2ccccc12` (configuration not stated), for which the Potency entry in assay [1], in [2], in [3], in [4], in assay [5] and in [7] was “inactive” each time. In addition, the Potency result in assay [8], in assay [9] and in [10] was “inactive” throughout. The compound was classed as inactive in [16].

As for `NCCCCCCCCCCN`, the Potency result in assay [11], in [12] and in [13] was “inactive” throughout. Besides, the outcome in assay [14] was inactive.

As for `O=Nc1ccc2oc(=O)ccc2c1`, the Potency in assay [15] is 5.01 µM (active). For the same compound, the Potency result in assay [17], in assay [12] and in assay [13] was “inactive” throughout. Moreover, the result in assay [14] was inactive.

In the case of `CN1[C@@H]2CC[C@H]1CC(OC(c1ccccc1)c1ccccc1)C2` (some centres not stated), the Potency result in assay [11] and in assay [13] was “inactive” each time. Besides, the call in [14] was inactive.
